# Compound activity: PubChem BioAssay, Sanford-Burnham Center for Chemical Genomics
# The list is not random: actives were taken first. Their share in the collection is about 3.9%.
# Peg3 prom inh: reduces Peg3 promoter-driven luciferase expression in HeLa | inhibition, % at 20 µM | HeLa PEG-Prom luciferase reporter, luminescence, overnight | hit rate 1.7% among 360,000;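 active means inhibition of at least 50% at 20 µM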
# HIF-2a block: blocks HIF-2a reporter activity | 786-0 RCC cells HIF-2a reporter, luciferase luminescence, overnight | inhibition, % at 18.8 µM | hit rate 0.72% among 360,000 | AID 624352;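 active means inhibition of the luminescence signal of 40% or more relative to plate controls, in a single-dose primary screen at 18.75 µM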
# CF NFkB inh: cystic fibrosis NF-kB activation inhibition; KKLEB NF-kB-GFP reporter, PAF-induced, GFP fluorescence overnight; inhibition, % at 5 µM; hit rate 0.86% among 360,000; AID 588850;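 active means at least 50% inhibition at 5 µM, scaled per plate between neutral and stimulator controls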;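 further: PAF is a Pseudomonas aeruginosa culture filtrate used as stimulus; plate controls were PAF-stimulated DMSO wells for no effect and unstimulated DMSO wells for full effect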
# KKLEB tox: counter-screen for CF NF-kB inhibitors: cytotoxicity. hit rate 0.36% among 360,000. activity change (cytotoxicity), % at 5 µM. AID 602141. KKLEB CF airway cells viability, ATPlite luminescence, overnight; stronger effect = lower value; cells stimulated with P. aeruginosa culture filtrate;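 active means corrected activity change at or below -50% at 5 µM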
# TWEAK-Fn14 inh: TWEAK-Fn14 signaling inhibition. TWEAK-stimulated Fn14 reporter cells, luciferase luminescence, 8 h. inhibition, % at 10 µM. hit rate 2% among 360,000; in the data active means inhibition above about 50%
# TROY NFkB inh: TROY signaling inhibition; hit rate 0.98% among 360,000; AID 1347056; Q293 LMP1-TROYcd NF-kB luciferase reporter, 4 h; inhibition, % at 10 µM;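 active means compounds whose plate-normalised and pattern-corrected inhibition of the luciferase reporter signal at the single screening dose is 50% or more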
# Mdm2 MdmX conf: confirmation of inhibitors of human Mdm2/MdmX interaction, set 2; shares compounds with HIF-2a block; hit rate 99% among 740; AID 504601; SaOS-2 split-luciferase Mdm2/MdmX complementation, luminescence; inhibition, % at 8 µM;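 active means mean inhibition of the luminescence signal across two replicates at or above 26 percent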
# Target sequence (O15151 whole entry, looked up): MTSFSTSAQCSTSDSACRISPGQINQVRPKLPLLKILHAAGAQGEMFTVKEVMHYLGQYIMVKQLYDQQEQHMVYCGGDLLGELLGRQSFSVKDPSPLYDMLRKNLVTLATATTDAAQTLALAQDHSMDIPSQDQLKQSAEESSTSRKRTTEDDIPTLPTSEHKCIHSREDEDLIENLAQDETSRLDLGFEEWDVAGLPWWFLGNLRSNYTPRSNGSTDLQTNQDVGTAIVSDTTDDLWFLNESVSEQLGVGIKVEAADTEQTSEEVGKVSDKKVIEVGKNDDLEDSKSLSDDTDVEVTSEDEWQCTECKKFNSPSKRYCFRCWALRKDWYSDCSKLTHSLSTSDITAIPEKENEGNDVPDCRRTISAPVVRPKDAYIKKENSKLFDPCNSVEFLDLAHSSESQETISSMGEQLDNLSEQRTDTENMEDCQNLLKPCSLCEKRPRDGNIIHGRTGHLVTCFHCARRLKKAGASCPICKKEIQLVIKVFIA
# Target sequence (Q00987 whole entry, looked up): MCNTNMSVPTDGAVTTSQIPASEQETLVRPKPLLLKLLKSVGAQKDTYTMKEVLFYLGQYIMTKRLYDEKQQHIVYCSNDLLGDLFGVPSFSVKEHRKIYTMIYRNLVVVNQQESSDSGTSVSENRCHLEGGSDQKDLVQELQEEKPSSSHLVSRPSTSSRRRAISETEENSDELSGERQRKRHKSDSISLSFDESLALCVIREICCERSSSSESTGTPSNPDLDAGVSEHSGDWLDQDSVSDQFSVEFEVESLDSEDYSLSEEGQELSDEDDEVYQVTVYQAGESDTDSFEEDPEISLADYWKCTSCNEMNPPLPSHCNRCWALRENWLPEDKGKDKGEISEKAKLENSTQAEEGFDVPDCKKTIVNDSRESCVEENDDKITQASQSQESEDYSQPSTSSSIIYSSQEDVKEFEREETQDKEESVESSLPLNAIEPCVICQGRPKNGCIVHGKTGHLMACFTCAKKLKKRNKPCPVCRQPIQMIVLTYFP
# HIF-2a inh conf: HIF-2a inhibition, single concentration confirmation. shares compounds with HIF-2a block. 786-0 RCC cells, HIF-2a luciferase reporter luminescence, overnight. inhibition, % at 18.8 µM. hit rate 56% among 1,800. AID 651580;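 active means mean inhibition across four replicates of at least 40 percent at the single tested concentration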
# HIF-1a counter: inhibits HIF-1a reporter, a counter-screen for HIF-2a inhibitors. shares compounds with HIF-2a block. MiaPaCa-2 HIF-1a luciferase reporter, desferoxamine, overnight. inhibition, % at 18.8 µM. hit rate 72% among 1,800;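 active means mean inhibition of the reporter signal across four replicates at the single tested dose of 50% or more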
# * hit, by the source's call; · = not tested or not shown.
SMILES,Peg3 prom inh,HIF-2a block,CF NFkB inh,KKLEB tox,TWEAK-Fn14 inh,TROY NFkB inh,Mdm2 MdmX conf,HIF-2a inh conf,HIF-1a counter
Nc1ccc(-c2cc3ccccc3oc2=O)cc1,38,88*,13,-5,82*,60*,·,98*,84*
COc1ccc(OC(C)C(=O)Nc2cccc([N+](=O)[O-])c2)cc1 (stereo unspecified),-1,5,-6,10,-3,5,·,·,·
COc1cc(/C=C/c2cc(C(F)(F)F)[nH]c(=O)n2)cc(OC)c1OC,25,40*,-2,24,47,19,·,26,-3
Cc1ccc(C)c(S(=O)(=O)ON2C(=O)c3ccccc3C2=O)c1,56*,68*,-8,-13,9,-9,·,57*,2
O=[N+]([O-])c1ccc(NC(=S)NCCc2ccc(Cl)cc2)cc1,8,-21,29,-38,60*,57*,97*,·,·
O=C(Nc1sc2c(c1C(=O)O)CCC2)c1ccccc1Cl,20,68*,-6,10,23,17,·,97*,-25
COc1ccc(CN(C(=O)CSc2nnc(-c3ccccc3C)o2)c2ccc(F)cc2)cc1,31,-2,16,-11,17,-17,·,·,·
CSCCC1COC(c2cccs2)=N1 (stereo unspecified),-4,4,-5,8,-7,-27,·,·,·
O=C(CN1C(=O)NC2(CCCC2)C1=O)Nc1nc2ccc(F)cc2s1,-87,-89,11,-1,11,-2,·,·,·
CCCc1ccc(S(=O)(=O)N2CCN(C(C)C(=O)NC3CCCC3)CC2)cc1 (stereo unspecified),4,15,18,-10,3,15,·,·,·
C=CCOC(=O)CSCC(NC(=O)OC(C)(C)C)C(=O)OCC (stereo unspecified),2,58*,-17,11,6,8,·,45*,24
NCCCCCc1nnc(SCC(N)=O)o1,1,22,-22,0,32,-7,·,·,·
COc1cc(-c2noc(C)c2-c2ccc(N(C)C)nc2)cc(OC)c1OC,23,29,37,-23,8,7,·,·,·
O=C(N/N=C/c1ccc[nH]1)c1ccc(COc2cccc3cccnc23)cc1,89*,25,42,-54*,85*,48,97*,·,·
O=[N+]([O-])c1ccc(Sc2cccc3cccnc23)c([N+](=O)[O-])c1,97*,17,-22,-6,64*,25,83*,·,·
O=C(NCc1ccccc1)[C@@H]1CCCN1C(=O)[C@@H]1CCCN1C(=O)c1ccc(Cl)cc1Cl,·,1,·,·,34,8,·,·,·
COCCN(C(=O)CC(C)(C)C)c1nnc(-c2cccnc2)s1,12,15,-3,0,-8,-15,·,·,·
NC(N)=Nc1nc(-c2ccccc2)c2cc(F)ccc2n1,88*,40*,-108,16,-20,5,·,16,79*
O=C(CSc1nnc(-c2ccncc2)n1-c1ccccc1)NCC1CCCO1 (stereo unspecified),16,5,0,-2,15,8,·,·,·
O=C1S/C(=C/c2ccc(N3CCOCC3)o2)C(=O)N1Cc1ccc(F)cc1,-2,5,-9,16,-11,2,·,·,·
CCC(C)Sc1nnc(Cc2cc(=O)[nH]c(=O)[nH]2)n1-c1ccc(OC)cc1 (stereo unspecified),-9,-1,-4,-7,-8,-3,·,·,·
CCOC(=O)C(C(=O)OCC)C(C(=O)OCC)N1CCOCC1 (stereo unspecified),106*,90*,29,-5,-11,-22,·,98*,107*
Cn1nnnc1Sc1ncnc2scc(Br)c12,104*,96*,78*,-42,99*,68*,·,65*,105*
O=C(NC1CCCC1)C(c1ccccc1)n1c(CSCCOc2ccccc2)nc2ccccc21 (stereo unspecified),·,65*,·,·,·,·,·,79*,66*
O=C(O)c1ccccc1Nc1ccccc1,-15,2,-10,4,-24,-4,·,·,·
SMILES,Peg3 prom inh,HIF-2a block,CF NFkB inh,KKLEB tox,TWEAK-Fn14 inh,TROY NFkB inh,Mdm2 MdmX conf,HIF-2a inh conf,HIF-1a counter
CCn1c(=O)c([N+](=O)[O-])c(Cl)c2ccccc21,108*,92*,67*,-2,21,14,103*,94*,106*
CC(C)(C)C(=O)/C(=C/c1ccc(Cl)cc1)n1cncn1,105*,93*,48,-23,77*,20,·,88*,98*
COc1ccccc1OCCCCN1CCCCC1,0,18,10,-9,9,-2,·,·,·
COC(=O)CCCCCN1C(=O)NC(c2ccccc2)C(C(=O)OCc2ccccc2)=C1C (stereo unspecified),12,21,16,-23,18,-10,·,·,·
O=C1C=CC(=O)N1CCNc1ncc(C(F)(F)F)cc1Cl,108*,35,60*,-23,11,8,103*,·,·
CCSc1nnc(NC(=O)c2cccc(OCc3c(C)noc3C)c2)s1,3,-48,-10,-6,8,-3,·,·,·
CCc1ccc(NC(=S)Nc2cc(OC)c(NC(=O)C(C)C)cc2OC)cc1,-17,-48,12,-16,-9,15,·,·,·
COc1ccc(C2C(O)C(c3c[nH]c4ccccc34)=NN2C(=O)CCl)cc1 (stereo unspecified),117*,93*,98*,-89*,94*,-26,·,88*,106*
Nc1nnnn1/N=C/C(Br)=C/c1ccccc1,114*,83*,91*,-94*,75*,11,103*,30,104*
Cn1cnc([N+](=O)[O-])c1S(=O)(=O)Oc1cccc2ccccc12,105*,83*,86*,-79*,67*,74*,·,31,66*
Cc1nnc(SC(C)C(=O)Nc2nccs2)s1 (stereo unspecified),-1,16,-17,4,-12,9,·,·,·
CCc1ccc(S(=O)(=O)Nc2ccc(O)c3c(=O)cc(-c4ccccc4Cl)oc23)cc1,13,-6,20,-6,-20,-15,·,·,·
Cc1ccc2c(c1)=N/C(=N\c1[nH]c(O)c3ccccc13)N=2,90*,76*,37,0,46,-51,·,-88,95*
COc1ccc2ccccc2c1/C=N/NC(=S)Nc1cc(S(=O)(=O)N2CCOCC2)ccc1N1CCOCC1,17,25,6,1,-41,9,·,·,·
COC(=O)CCn1nnc(-c2ccc(C(C)C)cc2)n1,8,91*,-6,10,68*,50*,·,96*,75*
